Assay outcomes (PubChem)
Compounds with a hit are over-represented: about 19% of the library has one in this group of screens.
VP16 counter: VP16 counterscreen qHTS for inhibitors of ROR gamma transcriptional activity | Drosophila S2 Gal4-VP16 UAS-luciferase, luminescence, 20 h | Potency, µM (doses to about 53.6 µM), without a hit: at the highest dose activity, negative = inhibition, actives largely listed as inhibitors | hit rate 3.5% among 310,000;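 note: Gal4-VP16 expression switched on by copper sulfate through the metallothionein promoter; nearly all actives have a fitted effect of over 50% in size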
DT40 TDP1 no CPT: qHTS for Inhibitors of human tyrosyl-DNA phosphodiesterase 1 (TDP1): qHTS in cells in absence of CPT | DT40 Tdp1-/- hTDP1 cells, no CPT, ATP luminescence, 48 h | Potency, µM (doses to about 46.2 µM), for the others: at the top dose activity change, negative = growth inhibition, actives largely listed as inhibitors | hit rate 15% among 420,000; note: nearly all actives have a fitted effect of over 55% in size
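Seeded 400 DT40-hTDP1 cells/well (vehicle DMSO, no 20 nM CPT); pinned compounds; ≥48 hr at 37 °C; CellTiter-Glo luminescence as viability measure.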
RORg inh: qHTS for inhibitors of ROR gamma transcriptional activity. AID 2551, 2010. Nuclear receptor ROR-gamma (Mus musculus), P51450. Drosophila S2 Gal4-RORgamma UAS-luciferase reporter, 20 h. Potency, µM (highest dose often 53.6 µM), for the others: at the highest dose activity change, negative = inhibition, hits mostly inhibitors. hit rate 5.4% among 310,000; note: nearly all actives have a fitted effect of over 60% in size
Target sequence (P51450 whole entry, looked up, the tested form may be a part): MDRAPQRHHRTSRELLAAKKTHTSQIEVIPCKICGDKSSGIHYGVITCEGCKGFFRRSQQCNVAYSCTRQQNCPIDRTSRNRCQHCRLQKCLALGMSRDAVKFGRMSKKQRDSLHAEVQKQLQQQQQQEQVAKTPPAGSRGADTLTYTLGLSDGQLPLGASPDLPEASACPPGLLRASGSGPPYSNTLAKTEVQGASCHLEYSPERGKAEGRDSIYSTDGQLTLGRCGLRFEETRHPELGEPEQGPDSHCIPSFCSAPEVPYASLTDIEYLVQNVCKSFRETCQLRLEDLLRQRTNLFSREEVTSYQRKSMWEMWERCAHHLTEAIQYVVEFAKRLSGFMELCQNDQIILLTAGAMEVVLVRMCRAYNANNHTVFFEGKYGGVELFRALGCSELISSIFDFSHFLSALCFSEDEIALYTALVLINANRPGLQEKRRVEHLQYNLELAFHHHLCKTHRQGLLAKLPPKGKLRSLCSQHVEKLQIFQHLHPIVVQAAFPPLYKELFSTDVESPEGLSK
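Using a luciferase readout, inhibitors were identified by reduced reporter activity in Drosophila cells coexpressing a copper-inducible Gal4–ROR gamma fusion and UAS-driven Photinus luciferase, incubated 20 hr after 700 uM copper sulfate.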
TDP1 cell CPT: qHTS for Inhibitors of human tyrosyl-DNA phosphodiesterase 1 (TDP1): qHTS in cells in presence of CPT; Potency, µM (top dose mostly 46.2 µM), inactives show at the top dose activity change, negative = growth inhibition, hits mostly inhibitors; hit rate 12% among 420,000; chicken DT40 Tdp1-/-;hTDP1 cells + 20 nM CPT, ATP luminescence, 48 h; AID 686979, 2013; note: nearly all actives have a fitted effect of over 55% in size
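Chicken DT40 Tdp1-/- cells complemented with human TDP1, 400 cells/well, exposed to compounds plus 20 nM camptothecin for at least 48 h at 37 C; viability read as ATP content by CellTiter-Glo luminescence.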
TDP1 block: qHTS Assay for Inhibitors of Tyrosyl-DNA Phosphodiesterase (TDP1); Tyrosyl-DNA phosphodiesterase 1 (Homo sapiens), Q9NUW8; recombinant TDP1, AlphaScreen DNA substrate cleavage; Potency, µM (series often up to 130 µM), inactives show at the top dose activity change, negative = inhibition, actives largely listed as inhibitors; hit rate 0.28% among 350,000; AID 485290, 2010; note: nearly all actives have a fitted effect of over 40% in size
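Signal: AlphaScreen proximity between streptavidin donor and anti-FITC acceptor beads on intact substrate. Reaction: Tdp1 1 nM, substrate 15 nM final, 5 min RT after 15 min compound preincubation.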
* marks the source's active call; other numbers are inactive results; ! = a repeat was not active; [ ] = another dose, or the depositor's remark. Calls come from the whole dose curve; as a rule, active = well fitted curve in the direction sought with a large enough effect; inconclusive = small, poorly fitted or top-dose-only effect, or another doubt; inactive = no such curve, though single readings can be large; an effect the other way counts as inactive or inconclusive. % is set by controls: 0 for no effect and ±100 for the full control effect; potency is the fitted concentration of half-maximal effect.

For O=C(CSc1nc2ccccc2s1)N1c2ccccc2Sc2ccc(Cl)cc21 the results were VP16 counter -4.7%, DT40 TDP1 no CPT inconclusive, RORg inh -0.6%, TDP1 cell CPT inconclusive and TDP1 block 0.0%.
For O=[N+]([O-])c1cc(S(=O)(=O)N2CCCC2)ccc1NN=C1CCCCC1 the results were VP16 counter 0.0%, DT40 TDP1 no CPT -16.3%, RORg inh -20.8%, TDP1 cell CPT -14.6% and TDP1 block 1.1%.
For S=c1[nH]nc(COc2ccc(Cl)cc2)n1-c1ccc(Cl)cc1 the results were VP16 counter inconclusive, DT40 TDP1 no CPT -24.1%, RORg inh 5.62µM* and TDP1 cell CPT 8.8%.
For CCc1nnc2c3ccccc3nc(Nc3ccc(F)c(Cl)c3)n12 the results were DT40 TDP1 no CPT 18.4µM*, TDP1 cell CPT 18.4µM* and TDP1 block 2.5%.
Screening COc1cccc(-c2ccc3ncnc(NCc4ccccc4OC)c3c2)c1 returned VP16 counter inconclusive, DT40 TDP1 no CPT 14.6µM*, RORg inh inconclusive, TDP1 cell CPT inconclusive and TDP1 block 5.3%[56.1 µM].
O=C(CCn1cnc2ccccc21)N/N=C/c1ccc(O)cc1 was read as VP16 counter -13.7%, DT40 TDP1 no CPT -11.6%, RORg inh -9.7%, TDP1 cell CPT -7.8% and TDP1 block 2.7%.
Screening Cn1cnnc1SCc1ccc(C#N)cc1 returned VP16 counter -11.2%, DT40 TDP1 no CPT -11.8%, RORg inh 7.7%, TDP1 cell CPT 23.6% and TDP1 block 3.0%.
CCOC(=O)c1ccc(NC(=O)Cn2cc(C(=O)c3ccc(Cl)cc3)c(=O)c3ccc(C)nc32)cc1 was read as DT40 TDP1 no CPT 3.26µM*, TDP1 cell CPT 4.61µM* and TDP1 block 2.1%.
For COC(=O)c1scc(C)c1NC(=O)/C=C/C(=O)O the results were VP16 counter inconclusive, DT40 TDP1 no CPT -17.5%, RORg inh inconclusive, TDP1 cell CPT 12.2% and TDP1 block 6.8%.
`Cc1ccc(S(=O)(=O)N(CC(=O)NCc2cccs2)c2ccccc2)cc1` gave DT40 TDP1 no CPT -21.3%, TDP1 cell CPT -2.9% and TDP1 block 2.5%[0.505 µM].
CCc1ccccc1NC(=O)CSc1nnc(C2CC2)n1CC1CCCO1 (stereo not given) was read as VP16 counter 2.8%, DT40 TDP1 no CPT inconclusive, RORg inh -14.9%, TDP1 cell CPT -24.4% and TDP1 block 10.4%.
Screening COc1ccc(-c2nnc(SCC(=O)Nc3cccc(C)c3)s2)cc1 returned DT40 TDP1 no CPT -23.2%, TDP1 cell CPT 0.5% and TDP1 block 2.2%.
`c1ccc(-c2nc3ccccn3c2NC2CCCC2)nc1` gave VP16 counter -0.3%, DT40 TDP1 no CPT 16.4µM*, RORg inh 6.7%, TDP1 cell CPT inconclusive and TDP1 block 6.0%.
COc1ccc(Cl)cc1NC(=O)CSc1ccc(-c2sc(C)nc2C)nn1 was read as DT40 TDP1 no CPT 10.3µM*, TDP1 cell CPT 13µM* and TDP1 block -7.7%.
Cc1nn(-c2ccccc2)c(N)c1N=Nc1ccc2ccccc2c1 was read as VP16 counter 2.8%, DT40 TDP1 no CPT inconclusive, RORg inh 1.12µM*, TDP1 cell CPT -8.0% and TDP1 block 13.2%.
`Cc1noc(/C=C/N(C)C)c1S(=O)(=O)N1CCCC(C(=O)Nc2ccc3c(c2)OCO3)C1` (stereo not given) gave VP16 counter 7.4%, DT40 TDP1 no CPT inconclusive, RORg inh -2.7%, TDP1 cell CPT inconclusive and TDP1 block 2.6%.
